# Compound activity as filed in PubChem BioAssay.
# KLK7 zymogen act: activates the human kallikrein-7 zymogen; purified proKLK7, EDANS-DABCYL substrate fluorescence; 100% is mature enzyme control, 0% vehicle; activation, % at 7 µM; 0.9% of 370,000 active; AID 652039;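 active = activation above the mean of all tested compounds plus 3 SD, computed per campaign excluding outliers beyond control limits, cut at about 13% in these data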
# ADAM17 inh: ADAM17 inhibition, QFRET primary screen | recombinant ADAM17, EDANS/DABCYL FRET peptide cleavage | P78536 | 0.83% of 370,000 active | inhibition, % at 6.95 µM;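 active = inhibition above the mean of compounds lying between control limits plus 3 SD, set per campaign, cut at about 8.5% in these data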
# Target sequence (P78536 215-824 limits assumed): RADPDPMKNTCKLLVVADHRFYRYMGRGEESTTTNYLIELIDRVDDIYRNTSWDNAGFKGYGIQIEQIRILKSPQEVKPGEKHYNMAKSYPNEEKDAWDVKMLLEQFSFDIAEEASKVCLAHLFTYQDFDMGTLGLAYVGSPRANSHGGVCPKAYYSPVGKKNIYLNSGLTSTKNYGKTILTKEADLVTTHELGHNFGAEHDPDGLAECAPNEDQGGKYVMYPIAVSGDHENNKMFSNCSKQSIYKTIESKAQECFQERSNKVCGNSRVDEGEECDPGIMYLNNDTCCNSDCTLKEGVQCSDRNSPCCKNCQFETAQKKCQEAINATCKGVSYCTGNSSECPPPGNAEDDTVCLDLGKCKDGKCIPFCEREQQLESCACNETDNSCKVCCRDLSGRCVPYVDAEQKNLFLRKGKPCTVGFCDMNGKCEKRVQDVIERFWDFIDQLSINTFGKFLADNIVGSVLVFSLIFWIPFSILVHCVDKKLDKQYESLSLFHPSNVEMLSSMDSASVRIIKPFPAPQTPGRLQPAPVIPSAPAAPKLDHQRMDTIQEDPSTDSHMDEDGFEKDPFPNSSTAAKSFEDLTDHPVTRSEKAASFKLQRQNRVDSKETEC
# V-ATPase pH: alters yeast V-ATPase proton transport; S. cerevisiae, pHLuorin cytosolic pH fluorescence; response, % at 10 µM; 0.37% of 350,000 active; AID 504577; in the data active = response mostly above about 7.3%, no sharp cut-off; inactive = mostly below about 5.4%; also: actives read high
# ADAM10 inh: inhibits human ADAM10. inhibition, % at 7 µM. 0.62% of 370,000 active. recombinant ADAM10, EDANS/DABCYL FRET peptide cleavage, 3 h. O14672;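 active = inhibition above a per-campaign cutoff equal to the mean of compounds falling between control-based bounds plus 3 SD, cut at about 20% in these data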
# KLK7 act conf: confirmation of human kallikrein-7 zymogen activators; purified proKLK7, EDANS-DABCYL substrate fluorescence; scaled: vehicle 0, mature enzyme 100; shares compounds with KLK7 zymogen act; activation, % at 7 µM; 68% of 3,200 active;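 active = activation, as change over the incubation, above the mean of all tested compounds plus 3 SD, cut at about 13% in these data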
# EDANS interfere: counter-screen for kallikrein-7 activators: EDANS-DABCYL optical interference | shares compounds with KLK7 zymogen act | activation, % at 7 µM | EDANS-DABCYL substrate fluorescence interference, no enzyme, 4 h; solvent 0%, active enzyme control 100% | 80% of 3,200 active;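 active = activation above the all-compound mean plus 3 SD, ignoring values outside control-based bounds, cut at about 4.8% in these data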;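 also: value is the 4 h activation minus the activation read at time zero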
# K7 EDANS ctr: EDANS fluorescence interference in dose response, no enzyme. shares compounds with KLK7 zymogen act. EDANS-DABCYL peptide fluorescence interference. EC50, µM. 20% of 250 active;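 active = compounds that raise the fluorescence signal in this interference counterscreen, with EC50 at or below 10 µM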;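 also: intact quenched peptide substrate alone read at 355 nm excitation and 520 nm emission; signal is fluorescence gain from T0 to T4 after four hours at room temperature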
# Numbers stand for hits; . = inactive; / = no result given. This is a sample that favours compounds with a hit; in the whole collection about 2.3% have one here.
SMILES,KLK7 zymogen act,ADAM17 inh,V-ATPase pH,ADAM10 inh,KLK7 act conf,EDANS interfere,others
CC1(C)CC(=O)c2cc(OCC(=O)O)ccc2O1,14,.,.,.,42,48,
CCOC(=O)CSc1nc(C)cc(C)c1C#N,30,.,.,.,56,54,
COc1ccc(-c2cc(C(=O)N(C)CC(=O)Nc3ccccc3C(F)(F)F)c3ccccc3n2)cc1OC,14,.,.,.,.,9.0,
Cc1c(-c2ccccc2)c(=O)oc2cc(O)ccc12,25,.,.,.,65,69,
CNC(=S)NNC(=O)c1cccs1,13,.,.,.,14,13,
NC(=O)N/N=C/c1cc(Br)ccc1OCC(=O)NCc1ccccc1,.,.,.,.,/,/,
CCN(CC)CCCNC(=O)c1cc2cc(Cl)ccc2nc1N,17,.,/,.,26,25,
O=C(NCc1ccco1)/C(=C/c1cccc(C(F)(F)F)c1)c1nc2ccccc2[nH]1,.,.,.,.,/,/,
CC(=O)c1ccc(-c2nc3ccccc3n2C)o1,66.6,.,.,.,56.7,58.8,
CCOc1cc(C2C3=C(CCCC3=O)N(CCC(=O)O)C3=C2C(=O)CCC3)ccc1OS(=O)(=O)c1ccc(C)cc1,20,.,.,.,30,32,
Cc1cc(=O)[nH]c2[nH][nH]c(=O)c12,.,.,.,.,/,/,
O=C(C1=C[C@H](c2csc3ccccc23)C[C@H](OCc2ccc(CO)cc2)O1)N1CCN(Cc2ccccc2)CC1,.,.,.,.,/,/,
CN1CCN(C(=O)c2ccc(-c3cnc4cccnn34)cc2)CC1,67.5,.,/,.,69.4,70.3,
O=C(O)c1cc([N+](=O)[O-])ccc1N1CCCCC1,.,.,.,.,/,/,
CCc1cc(=O)oc2c3c(cc(OCC(=O)NCCC(=O)O)c12)OC(C)(C)CC3,33.1,.,.,.,76.2,82.1,
C#CCOCCOCCOCCNc1nc(N2CCOCC2)nc(N2CCN(C(=O)[C@H](CCC(=O)O)n3cc(C(N)CC(C)C)nn3)CC2)n1 (stereo partly specified),/,.,/,.,/,/,
O=c1nc2ccc(Cl)cn2c2ccc(S(=O)(=O)N3CCOCC3)cc12,20,.,.,.,70,78,
Cc1ccc(C)c(S(=O)(=O)N2CCC(c3nc4c(nnn4Cc4ccc(F)cc4)c(=O)[nH]3)CC2)c1,.,.,.,.,/,/,
COc1ccc(-c2cc(C(=O)NN=Cc3ccccc3F)[nH]n2)cc1,.,.,/,.,/,/,
C=CCNCCCCOc1c(Cl)cc(C)cc1Br,.,.,.,.,/,/,
C=CCNC(=S)NNC(=O)c1cccn(Cc2ccc(Cl)c(Cl)c2)c1=O,22,.,.,.,33,36,
CC1(c2ccccc2)NC(=O)N(NC(=O)COC(=O)c2cc(Br)ccc2O)C1=O (stereo unspecified),28,.,.,.,34,38,
O=C(CCCOc1ccccc1)Nc1cccc(S(=O)(=O)N2CCCCC2)c1,.,.,.,.,/,/,
COc1ccc(-n2c(SCC(=O)Nc3ccc4cn[nH]c4c3)nnc2-c2ccccc2)cc1,.,.,/,.,/,/,
COc1ccc(-c2cc(C(F)F)n3ncc(C(=O)n4ccnc4C)c3n2)cc1,13,.,.,.,169,167,
SMILES,KLK7 zymogen act,ADAM17 inh,V-ATPase pH,ADAM10 inh,KLK7 act conf,EDANS interfere,others
COc1ccc(C(=O)CSc2nnc(-c3cccnc3)n2-c2ccc(C)cc2)cc1,.,.,/,.,/,/,
FC(F)(F)c1ccccc1CN1CCCc2nc(-c3ccc(Br)cc3)ccc21,.,.,/,.,/,/,
COc1ccc2c(c1)c1ncn(CCN3CCCC3)c(=O)c1n2C,24,.,.,.,.,5.9,
COC(=O)C1=C(C)N(Cc2cccc(C(F)(F)F)c2)C(=NCc2ccc3c(c2)OCO3)NC1c1ccc(Cl)cc1 (stereo unspecified),.,.,/,.,/,/,
CC1(C)S[C@@H]2[C@H](NC(=O)[C@H](N)c3ccccc3)C(=O)N2[C@H]1C(=O)OC1OC(=O)c2ccccc21 (stereo partly specified),15.7,.,.,.,.,4.6,
COc1ccc(-c2cc(-c3nnc(SCC(=O)Nc4ccc(OCc5ccccc5)cc4)n3N)[nH]n2)cc1,.,.,/,.,/,/,
O=C(CCc1n[nH]c(=O)[nH]c1=O)Nc1cccc([N+](=O)[O-])c1,16,.,/,.,.,.,
Cc1ccc(CN2CCSc3ccc(C(=O)NCCCN4CCN(C)CC4)cc32)cc1,39,.,.,.,.,.,
O=C(CSc1nnc(-c2ccccn2)n1-c1ccccc1)Nc1cccc2ccccc12,.,.,/,.,/,/,
CC[C@@]1(c2ccccc2)C(=O)N(C(=O)OC)N1C(=O)OC,.,.,.,.,/,/,
CN(C)c1nc(-c2ccccn2)nnc1-c1ccccc1,.,.,.,.,/,/,
CC1CCCN(CCCNC(=O)c2coc3nc4ccccc4nc23)C1 (stereo unspecified),30,.,.,.,50,76,
C[C@H](NC(=O)c1nc[nH]c1C(=O)NCC(=O)OC(C)(C)C)C(=O)OC(C)(C)C,.,.,.,.,/,/,
CCOC(=S)SCC(=O)N1CCc2ccccc2C1C1C(=O)CC(C)(C)CC1=O (stereo unspecified),.,.,.,.,/,/,
Cc1cccc(Cl)c1-n1nnnc1C1(C)CSCC(=O)N1Cc1ccc(F)cc1 (stereo unspecified),.,.,/,.,/,/,
Cc1ccccc1N1CCN(S(=O)(=O)c2ccc3c(c2)n(C)c(=O)c(=O)n3C)CC1,.,.,/,.,/,/,
CCC(=O)OCCCN1CCC2(CCC(c3ccccc3)CC2)C1=O (stereo unspecified),.,.,/,.,/,/,
O=C(COC(=O)c1cc(Cl)ccc1O)Nc1ccc2c(c1)OCCO2,19,.,.,.,19,16,
CC(C)Cn1c(N)c(C(=O)COC(=O)c2nccnc2N)c(=O)n(C)c1=O,13,.,.,.,.,.,
O=C(OCc1cn(Cc2ccc(F)cc2F)nn1)N1CCOCC1,.,.,/,.,/,/,
NC(=O)Cn1cc(/C=N/NC(=O)c2ccc(Cn3cc(Cl)cn3)o2)c(-c2ccccc2)n1,19.7,.,.,.,.,.,
O=C(NCc1ccccc1)c1cccc(COc2ccccc2Cl)c1,.,.,.,.,/,/,
COc1cc2oc3cc(C)oc(=O)c3c2cc1OC,35,.,.,.,60,73,
CCN(CC)CCCNC(=O)C1CCN(C(=O)c2oc3cc4sc(N(C)C)nc4cc3c2C)CC1,13.3,.,.,.,.,9.0,
COc1ccccc1N1C(=O)c2ccccc2NC1c1ccc(O)cc1 (stereo unspecified),23,.,.,.,20,26,
Cc1coc2c1c(C)cc1oc(=O)c(CC(=O)NCCCCCC(=O)O)c(C)c12,18,.,.,.,34,28,K7 EDANS ctr=.
COc1cc2c(cc1OC)CN(C(=O)NS(=O)(=O)c1ccc(C)cc1)CC2,19.8,.,.,.,.,.,
